Assay [1] in a line: ATG_TCF_b_cat_CIS: Attagene CIS-FACTORIAL HepG2 Assay for human T-Cell-Factor with beta-catenin (TCF/b-cat) (AID 2282965). Conditions: HepG2 TCF/beta-catenin cis-reporter transcription, actives raise or lower the signal. In short, it runs like this: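 Using capillary electrophoresis as the read-out, labelled reporter cDNA fragments from transiently transfected HepG2 were sized and quantified. Exposure lasted 24 hours; activity in either direction was referenced to DMSO.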

A short description of assay [2]: ATG_TAL_CIS: Attagene CIS-FACTORIAL HepG2 Assay for human TAL Basal Promoter (AID 2282966).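 Note: background control endpoint measuring basal TAL promoter reporter mRNA not a specific factor.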 To be noted: HepG2 Attagene cis-factorial TAL promoter reporter; actives raise or lower the signal. In short, it runs like this: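 HepG2 cells transiently transfected with multiplexed cis-promoter reporter units, dosed 24 h. Reporter mRNA quantified by RT-PCR, 6-FAM labelling, HpaI digestion and capillary electrophoresis; TAL basal promoter serves as background control, fitted bidirectionally versus DMSO.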

Assay [3] is described as follows: ATG_VDRE_CIS: Attagene CIS-FACTORIAL HepG2 Assay for human Vitamin D Receptor Element (VDRE) (AID 2282968). Conditions: HepG2 VDRE cis-reporter transcription, actives raise or lower the signal. The method, boiled down:
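HepG2 cells transiently transfected with cis-element reporter units, dosed 24 h; reporter mRNA measured by RT-PCR, 6-FAM labeling, HpaI digestion and capillary electrophoresis. Activity fitted bidirectionally against DMSO baseline.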

Assay [4] concerns the target Nuclear receptor subfamily 1 group I member 3 (Homo sapiens) (UniProt Q14994). In words: ATG_CAR_TRANS: Attagene TRANS-FACTORIAL HepG2 Assay for human Constitutive Androstane Receptor (CAR) (AID 2282969; active = hit-call score of the fitted dose curve at least 0.9, where 1 is the maximum;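 note: activators raise reporter mRNA above DMSO so AC50 marks induction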). Conditions: HepG2 Attagene TRANS-FACTORIAL CAR reporter. The method, boiled down: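 HepG2 cells transiently transfected with multiplexed GAL4-UAS reporter units expressing chimeric NR-Gal4 proteins; compound exposure 24 h. Reporter mRNA measured by RT-PCR, 6-FAM labelling, HpaI digestion and capillary electrophoresis; gain-of-signal fitted against DMSO baseline.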

Assay [5] deals with X-box-binding protein 1 (Homo sapiens) (UniProt P17861). In words: ATG_Xbp1_CIS: Attagene CIS-FACTORIAL HepG2 Assay for human X-box Binding Protein 1 (XBP1) (AID 2282972). To be noted: HepG2 XBP1 cis-element reporter, Attagene multiplex; actives raise or lower the signal. In short, it runs like this:
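HepG2 cells transiently transfected with multiple cis-element reporter units report endogenous TF activity; 24 h exposure, then reporter mRNA measured by RT-PCR, 6-FAM labelling, HpaI digestion and capillary electrophoresis. Bidirectional fitting versus DMSO.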

A short description of assay [6]: ATG_M_19_TRANS: Attagene TRANS-FACTORIAL HepG2 Assay for M19 Transcription Factor (Internal Marker) (AID 2282974; active = hit-call score of the fitted dose curve at least 0.9, where 1 is the maximum). To be noted: HepG2 Attagene TRANS-FACTORIAL M19 internal marker reporter. In short, it runs like this: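 Measured here: internal-marker reporter transcript from HepG2 cells transfected with MRTUs, harvested at 24 h. cDNA PCR products were 6-FAM labelled by primer extension, cut with HpaI for 2 h at 37 C, and resolved by CE.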

The nature of assay [7]: ATG_TGFb_CIS: Attagene CIS-FACTORIAL HepG2 Assay for human Transforming Growth Factor (TGF) (AID 2282967). To be noted: HepG2 Attagene CIS TGFb reporter, mRNA transcription; actives raise or lower the signal. In short, it runs like this: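 After a 24-hour incubation with compound, transfected HepG2 cells were lysed for RNA; reporter cDNA was amplified, fluorescently end-labeled and separated by CE. DMSO served as baseline for bidirectional fits.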

In assay [8] the target is Estrogen receptor (Homo sapiens) (UniProt P03372). As to the kind of experiment: ATG_ERa_TRANS: Attagene TRANS-FACTORIAL HepG2 Assay for human Estrogen Receptor alpha (ERa) (AID 2282970; active = hit-call score of the fitted dose curve at least 0.9, where 1 is the maximum). Conditions: HepG2 Attagene TRANS ERa GAL4 reporter, mRNA. In short, it runs like this: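 HepG2 cells transiently transfected with multiplexed GAL4-UAS reporter units read out chimeric NR-Gal4 activity. After 24 h compound exposure, reporter mRNA was quantified by RT-PCR, 6-FAM labeling, HpaI digestion and capillary electrophoresis, relative to DMSO.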
Sequence of Estrogen receptor (Homo sapiens) (P03372 whole entry, looked up, the tested form may be a part): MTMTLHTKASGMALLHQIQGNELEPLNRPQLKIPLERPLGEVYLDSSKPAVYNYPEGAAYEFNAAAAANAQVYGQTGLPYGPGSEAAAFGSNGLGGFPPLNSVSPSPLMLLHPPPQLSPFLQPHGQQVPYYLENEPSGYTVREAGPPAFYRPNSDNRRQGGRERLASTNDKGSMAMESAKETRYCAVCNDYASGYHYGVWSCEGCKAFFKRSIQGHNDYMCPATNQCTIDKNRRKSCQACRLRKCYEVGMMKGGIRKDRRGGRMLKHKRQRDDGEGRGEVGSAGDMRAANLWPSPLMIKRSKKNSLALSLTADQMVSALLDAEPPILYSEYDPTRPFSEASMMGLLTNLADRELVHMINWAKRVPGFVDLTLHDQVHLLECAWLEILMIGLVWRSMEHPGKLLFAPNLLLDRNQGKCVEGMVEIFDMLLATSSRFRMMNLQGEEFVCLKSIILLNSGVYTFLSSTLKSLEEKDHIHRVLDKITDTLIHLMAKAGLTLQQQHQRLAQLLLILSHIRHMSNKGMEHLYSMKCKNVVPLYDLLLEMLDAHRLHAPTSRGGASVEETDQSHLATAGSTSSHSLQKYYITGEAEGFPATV

The target in assay [9] is Steroid hormone receptor ERR1 (Homo sapiens) (UniProt P11474). In words: ATG_ERRa_TRANS: Attagene TRANS-FACTORIAL HepG2 Assay for human Estrogen-Related Receptor alpha (ERRa) (AID 2282971; active = hit-call score of the fitted dose curve at least 0.9, where 1 is the maximum). To be noted: HepG2 Attagene TRANS reporter, ERRa transactivation. The method, boiled down:
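HepG2 cells transiently transfected with GAL4-UAS reporter units and chimeric NR-Gal4 constructs; after 24 hour compound incubation, reporter mRNA quantified by RT-PCR, fluorescent labelling and capillary electrophoresis, gain of signal versus DMSO.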

From PubChem BioAssay (EPA / NIEHS) come the findings set out here.

Each structure is given as a SMILES string. “And” between values parts separate entries of the source, which are not always exact repeats. Identical values can stand only once. Records with an inconclusive call do not appear. Some compounds were tested as several samples or in several runs, with calls that do not always agree. The source made the active and inactive calls. Rule for the calls, unless noted: active = hit-call score of the fitted dose curve at least 0.9, where 1 is the maximum; inactive = score below 0.9.

Sequence of Nuclear receptor subfamily 1 group I member 3 (Homo sapiens) (Q14994 whole entry, looked up, the tested form may be a part): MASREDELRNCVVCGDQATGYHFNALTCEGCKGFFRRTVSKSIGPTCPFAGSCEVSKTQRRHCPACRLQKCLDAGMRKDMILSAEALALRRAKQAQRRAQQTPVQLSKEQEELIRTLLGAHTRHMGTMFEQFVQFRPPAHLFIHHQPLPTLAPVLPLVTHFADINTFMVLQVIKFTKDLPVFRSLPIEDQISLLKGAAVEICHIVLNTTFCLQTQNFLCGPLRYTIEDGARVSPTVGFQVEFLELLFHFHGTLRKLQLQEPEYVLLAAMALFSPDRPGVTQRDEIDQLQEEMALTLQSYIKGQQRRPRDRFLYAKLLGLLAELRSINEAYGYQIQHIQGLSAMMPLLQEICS
Sequence of Steroid hormone receptor ERR1 (Homo sapiens) (P11474 whole entry, looked up, the tested form may be a part): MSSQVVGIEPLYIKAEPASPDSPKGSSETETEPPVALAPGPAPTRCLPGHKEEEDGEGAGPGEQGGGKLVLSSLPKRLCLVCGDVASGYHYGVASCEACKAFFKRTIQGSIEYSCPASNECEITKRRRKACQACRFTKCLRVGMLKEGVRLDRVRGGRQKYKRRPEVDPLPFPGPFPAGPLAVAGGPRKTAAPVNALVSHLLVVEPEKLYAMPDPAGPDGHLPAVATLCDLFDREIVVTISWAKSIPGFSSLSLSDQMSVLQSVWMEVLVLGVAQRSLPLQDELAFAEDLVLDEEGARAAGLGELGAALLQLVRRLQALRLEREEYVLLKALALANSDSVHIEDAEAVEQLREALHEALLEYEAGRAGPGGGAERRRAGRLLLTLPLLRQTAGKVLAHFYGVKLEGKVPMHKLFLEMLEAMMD
Sequence of X-box-binding protein 1 (Homo sapiens) (P17861 whole entry, looked up): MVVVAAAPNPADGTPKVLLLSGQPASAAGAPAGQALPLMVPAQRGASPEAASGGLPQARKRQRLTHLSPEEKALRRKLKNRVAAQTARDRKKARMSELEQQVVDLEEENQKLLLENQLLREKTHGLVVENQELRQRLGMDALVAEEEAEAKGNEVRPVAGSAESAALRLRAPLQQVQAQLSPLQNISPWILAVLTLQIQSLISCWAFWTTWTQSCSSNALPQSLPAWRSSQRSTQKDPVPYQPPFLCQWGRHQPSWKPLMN

Broadly, the AC50 is the midpoint of the concentration-response curve, whichever way the signal moves. With `CC[C@H](c1ccc(O)cc1)[C@@H](CC)c1ccc(O)cc1`, the AC50 in [1] was 9.79 µM (active) and 15.4 µM (active) and 11.1 µM (active); in assay [3], 3.47 µM (active) and 2.97 µM (active). The outcome in [1], in assay [2], in assay [3], in assay [4], in assay [5] and in assay [6] was inactive.

As to `ClC1=C(Cl)C(Cl)(Cl)C(Cl)=C1Cl`, the AC50 in assay [1] was 15.4 µM (active); in assay [2] it was 15 µM (active); in assay [3] it was 14.7 µM (active) and 7.29 µM (active); in assay [8], 15.1 µM (active) and 11.1 µM (active); in assay [5] it was 13.4 µM (active) and 7.05 µM (active). Besides, the molecule was called inactive in assay [1], in assay [2], in assay [7] and in assay [6].

For `CCCCCCCCOC(=O)CCCCCCCCC(=O)OCCCCCCCC`, the outcome in assay [1], in [2], in assay [7], in assay [3], in assay [4] and in [8] was inactive. Also, the molecule was classed as inactive in assay [9], in [5] and in assay [6].

For the molecule `Cc1oc(-c2ccccc2)nc1CCOc1ccc(C[C@H](Nc2ccccc2C(=O)c2ccccc2)C(=O)O)cc1`, the call in [1], in [2], in assay [7], in [8] and in assay [5] was inactive. Moreover, the AC50 in assay [3] is 16.6 µM (active).

With `CCc1ccc(CCOc2ccc(CC3SC(=O)NC3=O)cc2)nc1` (configuration not stated), the call in [1], in assay [2], in assay [7], in assay [3], in [4] and in [8] was inactive. In addition, the molecule was classed as inactive in assay [5] and in assay [6].

Turning to `Oc1cccc(O)c1`, the molecule was called inactive in assay [1], in [2], in assay [7], in assay [3], in assay [8] and in assay [5]. Besides, the molecule was classed as inactive in [6].

For the molecule `Nc1cccc2c(N)cccc12`, the molecule was called inactive in [1], in assay [2], in assay [7], in assay [3], in [4] and in assay [8]. Also, the molecule was called inactive in assay [5] and in assay [6].

With `CC(C)(C)CC(C)(C)c1ccc(O)c(-n2nc3ccccc3n2)c1`, the molecule was called inactive in [1], in [2], in assay [7] and in assay [5]. Also, the AC50 in [3] was 6.7 µM (active); in [8], 26.8 µM (active).

As to `CCCCC(CC)COC(=O)CCCCC(=O)OCc1ccccc1` (configuration not stated), the outcome in assay [1], in assay [2], in [7], in assay [3], in [8] and in assay [5] was inactive.

With `COc1cc(CCC(=O)CC(=O)CCc2ccc(O)c(OC)c2)ccc1O`, the call in [1], in [2], in [7], in [4], in assay [8] and in assay [5] was inactive. Further, the outcome in [6] was inactive. Further, in assay [3], the AC50 was 13.7 µM (active).

`c1ccc2cc3c(ccc4ccccc43)cc2c1`: the outcome in [1], in [2], in [7], in assay [3], in assay [4] and in assay [5] was inactive. Moreover, the outcome in assay [6] was inactive. Further, the half-maximal activity concentration (AC50) in assay [3] was 7.85 µM (active); in assay [8], 2.44 µM (active) [middle of 4 runs].

Regarding `CC#C[C@]1(O)CC[C@H]2[C@@H]3CCC4=CC(=O)CCC4=C3[C@@H](c3ccc(N(C)C)cc3)C[C@@]21C`, the AC50 in assay [1] was 11.3 µM (active) and 26.2 µM (active); in assay [2], 14.7 µM (active); in assay [5], 35.7 µM (active) [middle of 4 runs]. For the same molecule, the molecule was called inactive in assay [2], in assay [8] and in assay [6].

Turning to `CCOC(=O)CC(O)(CC(=O)OCC)C(=O)OCC`, the molecule was classed as inactive in assay [1], in [2], in [7], in assay [3], in [4] and in [8]. Besides, the molecule was called inactive in assay [5] and in assay [6].

On to `O=[N+]([O-])c1ccc(O)cc1`, for which the outcome in assay [1], in [2], in [7], in assay [3], in [8] and in assay [5] was inactive.

On to `COCC(C)OCC(C)O` (configuration not stated), for which the result in assay [1], in assay [2], in [7], in assay [3], in [9] and in assay [5] was inactive. Moreover, the result in assay [6] was inactive.

For `CCCCC(CC)COC(=O)CCCCC(=O)OCC(CC)CCCC` (configuration not stated), the molecule was classed as inactive in assay [1], in assay [2], in assay [7], in assay [3], in assay [8] and in assay [5]. In addition, in [6], the molecule was called inactive.

As to `CCCCCCC(=O)O`, the outcome in assay [1], in assay [2], in assay [7], in assay [3], in assay [4] and in assay [8] was inactive. The outcome in assay [9], in assay [5] and in [6] was inactive.
